“And” between values parts separate entries of the source, which are not always exact repeats. Equal values may be shown once. Inconclusive results are not listed. The source made the active and inactive calls.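 How the source made its calls, unless noted: active means normalized viability below 100% at a tested concentration; inactive means the rest.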
Assays:
[1] = growth inhibition of DIPG glioma cells, dose response, cell-based, SU-DIPG-XVII, MIPE5.0, CellTiter-Glo, qHTS (AID 1347060; cut-off not given, nearly all actives have AC50 up to about 26 µM;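 on AC50: cells exposed to compound for 48 hours before viability readout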); settings: SU-DIPG-XVII viability, CellTiter-Glo ATP luminescence
[2] = growth inhibition of DIPG glioma cells, dose response, cell-based, JHH-DIPG-1, MIPE4.0, CellTiter-Glo, qHTS (AID 1347062; cut-off not given, nearly all actives have AC50 up to about 27 µM;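 on AC50: cells exposed to compound for two days before readout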); settings: JHH-DIPG-1 viability, CellTiter-Glo ATP luminescence
[3] = growth inhibition of DIPG glioma cells, dose response, cell-based, SU-DIPG-IV, MIPE4.0, CellTiter-Glo, qHTS (AID 1347063; cut-off not given, nearly all actives have AC50 up to about 30 µM;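 further: compound exposure lasted 48 hours before the viability readout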); settings: SU-DIPG-IV viability, CellTiter-Glo ATP luminescence
[4] = growth inhibition of DIPG glioma cells, dose response, cell-based, SU-DIPG-XIII, MIPE5.0, CellTiter-Glo, qHTS (AID 1347064; cut-off not given, nearly all actives have AC50 up to about 23 µM;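 on AC50: cells exposed to compound for 48 hours before the viability read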); settings: SU-DIPG-XIII viability, CellTiter-Glo ATP luminescence
[5] = viability loss in pontine glioma line – cell-based, SU-DIPG-XXV, MIPE5.0, CellTiter-Glo, qHTS, dose response (AID 1347065; cut-off not given, nearly all actives have AC50 up to about 26 µM;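 further: cells exposed to compound for 48 hours before ATP readout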); settings: CellTiter-Glo ATP luminescence
[6] = SU-DIPG-VI glioma cell viability, MIPE4.0 library, CellTiter-Glo luminescence, qHTS (AID 1347066; cut-off not given, nearly all actives have AC50 up to about 30 µM;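 further: cells exposed to compound for 48 hours before readout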); settings: CellTiter-Glo ATP luminescence
[7] = JHH-DIPG-1 glioma cell viability, MIPE5.0 library, CellTiter-Glo luminescence, qHTS (AID 1347067; cut-off not given, nearly all actives have AC50 up to about 26 µM;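 further: cells exposed to compound for 48 hours before readout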); settings: JHH-DIPG-1 glioma viability, CellTiter-Glo ATP luminescence
[8] = SU-DIPG-XXV glioma cell viability, MIPE5.0 library, qHTS (AID 1347068; cut-off not given, nearly all actives have IC50 up to about 30 µM;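 on IC50: cells exposed to compound for 48 hours before viability readout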)
[9] = sensitizers of A549 cells to miR-34 induction, primary screen, imaging, A549 dox-inducible miR-34, nuclei and caspase counts (AID 1347080;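 active means compounds whose cell count with miR-34 switched on is under 0.7 times the count with it off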); settings: A549 miR-34 inducible, Hoechst nuclei count, 48 h
[10] = modifiers of HSF1 nuclear foci, imaging, Selleck Cancer Library (AID 1347162; in the data active means plate-normalised HSF1 focus index below about 0.46); settings: human cells, at 10 µM; SSMD: measured here: HSF1 foci SSMD mean; cell count: measured here: cell number; plate-normalised HSF1 focus index: stronger effect = lower value
[11] = survival rescue of mitochondrial mutant cells in low glucose, primary screen, MELAS cybrids, Rieske KO mouse fibroblasts, CellTiter-Glo (AID 1508586;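 active means mean z-score across replicates of 1.96 or higher in either the MELAS or the Rieske mutant cell line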;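 further: z relative to plate mean and SD of compound and empty wells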)
[12] = ovarian cancer cell viability with rucaparib, profiling panel, oncology-focused library, rucaparib conditional (AID 1508598); settings: patient-derived ovarian cancer cells, CellTiter-Glo viability, 144 h, stronger effect = lower value
[13] = growth inhibition of DIPG glioma cells, dose response, cell-based, SU-DIPG-XIII, MIPE4.0, CellTiter-Glo, qHTS (AID 1347061; cut-off not given, nearly all actives have AC50 up to about 37 µM;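 further: cells exposed to compound for 48 hours before readout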); settings: SU-DIPG-XIII viability, CellTiter-Glo ATP luminescence
[14] = stronger effect = lower value, cell number ratio, induced over uninduced
[15] = measured here: relative caspase fold change +Dox/-Dox
[16] = measured here: total cells with miR-34 induction, stronger effect = lower value
[17] = measured here: total cells without miR-34 induction
[18] = at 0.000305 µM, OCI-C5x cells, with rucaparib 10 µM, 100% = cells with rucaparib alone
[19] = at 0.000305 µM, OCI-C5x cells, without rucaparib
[20] = at 0.000305 µM, OCI-P5x cells, with rucaparib 20 µM, 100% = cells with rucaparib alone
[21] = at 0.000305 µM, OCI-P5x cells, without rucaparib
[22] = at 0.00122 µM, OCI-C5x cells, with rucaparib 10 µM, 100% = cells with rucaparib alone
[23] = at 0.00122 µM, OCI-C5x cells, without rucaparib
[24] = at 0.00122 µM, OCI-P5x cells, with rucaparib 20 µM, 100% = cells with rucaparib alone
[25] = at 0.00122 µM, OCI-P5x cells, without rucaparib
[26] = at 0.00488 µM, OCI-C5x cells, with rucaparib 10 µM, 100% = cells with rucaparib alone
[27] = at 0.00488 µM, OCI-C5x cells, without rucaparib
[28] = at 0.00488 µM, OCI-P5x cells, with rucaparib 20 µM, 100% = cells with rucaparib alone
[29] = at 0.00488 µM, OCI-P5x cells, without rucaparib
[30] = at 0.0195 µM, OCI-C5x cells, with rucaparib 10 µM, 100% = cells with rucaparib alone
[31] = at 0.0195 µM, OCI-C5x cells, without rucaparib
[32] = at 0.0195 µM, OCI-P5x cells, with rucaparib 20 µM, 100% = cells with rucaparib alone
[33] = at 0.0195 µM, OCI-P5x cells, without rucaparib
[34] = at 0.0781 µM, OCI-C5x cells, with rucaparib 10 µM, 100% = cells with rucaparib alone
[35] = at 0.0781 µM, OCI-C5x cells, without rucaparib
[36] = at 0.0781 µM, OCI-P5x cells, with rucaparib 20 µM, 100% = cells with rucaparib alone
[37] = at 0.0781 µM, OCI-P5x cells, without rucaparib
[38] = at 0.313 µM, OCI-C5x cells, with rucaparib 10 µM, 100% = cells with rucaparib alone
[39] = at 0.313 µM, OCI-C5x cells, without rucaparib
[40] = at 0.313 µM, OCI-P5x cells, with rucaparib 20 µM, 100% = cells with rucaparib alone
[41] = at 0.313 µM, OCI-P5x cells, without rucaparib
[42] = at 1.25 µM, OCI-C5x cells, with rucaparib 10 µM, 100% = cells with rucaparib alone
[43] = at 1.25 µM, OCI-C5x cells, without rucaparib
[44] = at 1.25 µM, OCI-P5x cells, with rucaparib 20 µM, 100% = cells with rucaparib alone
[45] = at 1.25 µM, OCI-P5x cells, without rucaparib
[46] = at 5 µM, OCI-C5x cells, with rucaparib 10 µM, 100% = cells with rucaparib alone
[47] = at 5 µM, OCI-C5x cells, without rucaparib
[48] = at 5 µM, OCI-P5x cells, with rucaparib 20 µM, 100% = cells with rucaparib alone
[49] = at 5 µM, OCI-P5x cells, without rucaparib

Cn1cnc(=N)c2[nH]cnc21
9400: cell count [9, 16]
inactive: outcome [1] | outcome [4] | outcome [5] | outcome [7] | outcome [8] | fold change [9, 14] 0.904 | plate-normalised HSF1 focus index [10] 1.08 | z-score ([11]; MELAS cybrid survival, CellTiter-Glo 48 h, stronger effect = higher value) -0.304 | viability [12, 18] 112% | viability [12, 19] 111% | viability [12, 22] 111% | viability [12, 23] 114% | viability [12, 24] 100% | viability [12, 26] 107% | viability [12, 27] 119% | viability [12, 28] 108% | viability [12, 30] 114% | viability [12, 31] 112% | viability [12, 32] 113% | viability [12, 33] 102% | viability [12, 34] 107% | viability [12, 35] 111% | viability [12, 36] 116% | viability [12, 37] 107% | viability [12, 38] 112% | viability [12, 39] 116% | viability [12, 40] 107% | viability [12, 41] 109% | viability [12, 42] 110% | viability [12, 43] 115% | viability [12, 44] 109% | viability [12, 45] 109% | viability [12, 46] 100% | viability [12, 47] 125% | viability [12, 48] 116% | viability [12, 49] 110%
-0.808: z-score ([11]; Rieske KO mouse fibroblast survival, CellTiter-Glo 72 h)
active: AC50 [2] 4.69 µM | AC50 [3] 4.69 µM | AC50 [6] 0.235 µM | viability [12, 20] 99% | viability [12, 21] 94.2% | viability [12, 25] 97.1% | viability [12, 29] 99.6%
10400: cell count [9, 17]
0.712: fold change [9, 15]
2.26: SSMD [10]
7250: cell count [10]

Cc1cc(SCc2sc(-c3ccc(C(F)(F)F)cc3)nc2C)ccc1OCC(=O)O
inactive: outcome [1] | outcome [2] | outcome [3] | outcome [4] | outcome [5] | outcome [6] | outcome [7] | outcome [8]

CC[C@H](C)n1cc(C)c2c(C(=O)NCc3c(C)cc(C)[nH]c3=O)cc(-c3ccc(N4CCNCC4)nc3)cc21
active: AC50 [13] 14.8 µM | AC50 [6] 23.5 µM | IC50 [8] 20.9 µM
inactive: outcome [1]

O=C1CCCC(=O)C1C(=O)c1ccc(C(F)(F)F)cc1[N+](=O)[O-]
inactive: outcome [1] | outcome [2] | outcome [3] | outcome [4] | outcome [5] | outcome [6] | outcome [7] | outcome [8]

CC1(C)Cc2c(sc(NC(=S)NC(=O)c3ccccc3)c2C(=O)O)CO1
inactive: outcome [1] | outcome [2] | outcome [3] | outcome [4] | outcome [5] | outcome [6] | outcome [7] | outcome [8]

NC1=N[C@H]2[C@H](CS[C@H]2CCCCC(=O)O)N1
inactive: outcome [1] | outcome [2] | outcome [3] | outcome [4] | outcome [5] | outcome [6] | outcome [7]

CCCCC(C)(C)[C@H](O)/C=C/[C@H]1[C@H](O)CC(=O)[C@@H]1C/C=C\CCCC(=O)O
6170 and 5850: cell count [9, 17]
inactive: outcome [2] | outcome [3] | outcome [8] | fold change [9, 14] 1.01 and 0.939
6230 and 5490: cell count [9, 16]
1.62 and 1.28: fold change [9, 15]
active: AC50 [1] 13.2 µM | AC50 [4] 14.8 µM | AC50 [5] 14.8 µM | AC50 [6] 18.7 µM | AC50 [7] 14.8 µM

CN1CCCN(C(=O)c2cccc(-c3ccc(/C=C4/C(=O)Nc5ccc(Cl)cc54)o3)c2)CC1
inactive: viability [12, 18] 101% | viability [12, 20] 105% | viability [12, 21] 105% | viability [12, 22] 103% | viability [12, 23] 102% | viability [12, 24] 107% | viability [12, 25] 103% | viability [12, 27] 104% | viability [12, 28] 106% | viability [12, 29] 106% | viability [12, 33] 103% | viability [12, 34] 108% | viability [12, 35] 107% | viability [12, 36] 109% | viability [12, 37] 102% | viability [12, 38] 105% | viability [12, 39] 111%
active: AC50 [1] 8.33 µM | AC50 [2] 20.9 µM | AC50 [3] 9.35 µM | AC50 [4] 7.42 µM | AC50 [5] 10.5 µM | AC50 [6] 10.5 µM | AC50 [7] 2.35 µM | IC50 [8] 29.5 µM | viability [12, 19] 96.5% | viability [12, 26] 99.3% | viability [12, 30] 90.6% | viability [12, 31] 99.3% | viability [12, 32] 97.1% | viability [12, 40] 100% | viability [12, 41] 94.8% | viability [12, 42] 98% | viability [12, 43] 96.2% | viability [12, 44] 95.1% | viability [12, 45] 93.4% | viability [12, 46] 2.49% | viability [12, 47] 2.79% | viability [12, 48] 1.66% | viability [12, 49] 1.82%

CC[C@@H]1C(=O)N(C)c2cnc(Nc3ccc(C(=O)NC4CCC(N5CCN(CC6CC6)CC5)CC4)cc3OC)nc2N1C(C)C (some centres undefined)
7310: cell count [10]
active: AC50 [1] 0.0742 µM | AC50 [2] 6.62 µM | AC50 [3] 2.35 µM | AC50 [4] 5.9 µM | AC50 [5] 0.0525 µM | AC50 [6] 20.9 µM | AC50 [7] 4.17 µM | IC50 [8] 6.61 µM | viability [12, 20] 97.4% | viability [12, 25] 95.9% | viability [12, 26] 89.2% | viability [12, 27] 87.7% | viability [12, 28] 84.5% | viability [12, 29] 26.8% | viability [12, 30] 51.8% | viability [12, 31] 43.7% | viability [12, 32] 64.2% | viability [12, 33] 18.3% | viability [12, 34] 49.3% | viability [12, 35] 32.9% | viability [12, 36] 67.2% | viability [12, 37] 20.5% | viability [12, 38] 41.4% | viability [12, 39] 36.3% | viability [12, 40] 70.1% | viability [12, 41] 17.3% | viability [12, 42] 26.6% | viability [12, 43] 25.2% | viability [12, 44] 9.33% | viability [12, 45] 13.8% | viability [12, 46] 4.03% | viability [12, 47] 21.5% | viability [12, 48] 1.64% | viability [12, 49] 12.5%
4.31: SSMD [10]
inactive: plate-normalised HSF1 focus index [10] 1.16 | viability [12, 18] 101% | viability [12, 19] 104% | viability [12, 21] 102% | viability [12, 22] 107% | viability [12, 23] 102% | viability [12, 24] 100%

From PubChem BioAssay
